BAZ2B block – qHTS Assay for Inhibitors of BAZ2B; AlphaScreen BAZ2B-H3K14Ac peptide displacement; Potency, µM (titrated, usually from 114 µM), most hits filed as inhibitors; 360,000 compounds, 4.4% hits; note: nearly all actives have a fitted effect of over 60% in size
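Protein-peptide AlphaScreen: BAZ2B 50 nM, b-H3K14Ac 50 nM, 1x PBS pH 7.4 + 0.01% Tween-20. Preincubation 30 min RT; cpd 30 min RT (top 110 uM); beads 20 min RT, light-protected.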
HP1b chromo inh – HTS for Inhibitors of HP1-beta Chromodomain Interactions with Methylated Histone Tails; 390,000 compounds, 0.56% hits; Chromobox protein homolog 1 (Homo sapiens), P83916; Potency, µM (titrated, usually from 114 µM), hits mostly inhibitors; AlphaScreen HP1-beta / biotin-H3K9me3 peptide binding; AID 540317, 2011; note: nearly all actives have a fitted effect of over 70% in size
Target sequence (P83916 whole entry, looked up): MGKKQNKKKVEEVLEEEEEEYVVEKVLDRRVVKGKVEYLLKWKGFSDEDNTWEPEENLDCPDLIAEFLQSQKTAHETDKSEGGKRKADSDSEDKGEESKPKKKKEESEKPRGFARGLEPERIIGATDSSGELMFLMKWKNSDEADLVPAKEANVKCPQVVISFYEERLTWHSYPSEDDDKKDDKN
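Compound inhibition of the preformed complex between 50 nM HP1-beta and 50 nM biotinylated H3K9me3 peptide was read by AlphaScreen. Buffer was PBS pH 7.4 with 0.01% Tween-20. Incubations ran 30 min at room temperature, with 10 ug/mL donor/acceptor beads.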
Six1-Eya2 inh – qHTS Assay for Inhibitors of the Six1/Eya2 Interaction; Homeobox protein SIX1 (Homo sapiens) + Protein phosphatase EYA2 (Homo sapiens), …; AlphaScreen GST-Six1/His-Eya2 binding, biochemical; stronger effect = lower value; activity change, % (test concentration not listed); 360,000 compounds, 0.56% hits; AID 651725, 2012; in the data active = activity change below about -65%; inconclusive = mostly about -30% to -63%
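Six1/Eya2 binding was read as AlphaScreen signal after compounds were pinned into GST-Six1 plus His-tagged Eya2 (5X stock 250/500 nM) in pH 8.0 Tris/NaCl/TCEP buffer, beads added, then incubated 1 h, 37 C, dark.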
CtBP-E1A inh – qHTS Assay for Inhibitors of the CtBP/E1A Interaction | AlphaScreen GST-E1A/His-CtBP binding, 1536-well; stronger effect = lower value | activity change, % (test concentration not listed) | 340,000 compounds, 0.49% hits | AID 651724, 2012; in the data active = activity change below about -65%; inconclusive = mostly about -30% to -63%
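GST-E1A and His-tagged CtBP (125 nM each as 5X stock) were preincubated with pin-transferred compound for 2 h at 37 °C in the dark, then glutathione donor and nickel acceptor beads were added for 1 h before AlphaScreen reading.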
JMJD2A Tudor inh – qHTS Assay for Inhibitors of JMJD2A-Tudor Domain | Lysine-specific demethylase 4A (Homo sapiens), O75164 | AlphaScreen JMJD2A-Tudor / H3K4me3 peptide binding | Potency, µM (top dose mostly 114 µM), actives largely listed as inhibitors | 390,000 compounds, 4.4% hits; note: nearly all actives have a fitted effect of over 50% in size
G9a inh – qHTS Assay for Inhibitors of Histone Lysine Methyltransferase G9a. Histone-lysine N-methyltransferase EHMT2 (Homo sapiens), Q96KQ7. G9a H3K9 monomethylation, AlphaScreen, 2 h. Potency, µM (doses to about 102 µM), hits mostly inhibitors. 350,000 compounds, 8.8% hits. AID 504332, 2011; note: nearly all actives have a fitted effect of over 75% in size
Target sequence (Q96KQ7 913-1193 limits assumed): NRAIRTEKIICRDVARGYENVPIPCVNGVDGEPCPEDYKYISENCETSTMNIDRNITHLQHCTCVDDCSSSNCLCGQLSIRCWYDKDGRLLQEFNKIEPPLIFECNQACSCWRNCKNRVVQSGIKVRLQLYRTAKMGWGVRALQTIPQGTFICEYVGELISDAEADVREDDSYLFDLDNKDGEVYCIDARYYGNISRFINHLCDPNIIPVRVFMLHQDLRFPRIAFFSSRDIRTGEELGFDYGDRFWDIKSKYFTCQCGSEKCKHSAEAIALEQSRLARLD
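G9a (20 nM) preincubated 15 min RT with compounds, then 500 nM biotinylated H3K9 peptide and 20 uM SAM added; 2 h RT reaction. Monomethyl-H3K9 product detected by AlphaScreen with anti-H3K9me1 antibody, streptavidin donor and anti-rabbit IgG acceptor beads.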
A number is an active result; 0 = inactive; ? = inconclusive; - = no result given; ! = a repeat was not active; [ ] = remark or other dose. Compounds with a hit are over-represented: about 10% of the library has one in this group of screens. Unless noted, calls come from the whole dose curve; as a rule, active = well fitted inhibition curve with a large enough effect; inconclusive = small, poorly fitted or top-dose-only effect; inactive = no such curve, though single readings can be large or run the other way.

SMILES | BAZ2B block | HP1b chromo inh | Six1-Eya2 inh | CtBP-E1A inh | JMJD2A Tudor inh | G9a inh
Fc1cccc(CNc2ncnc3ccc(-c4ccccc4Cl)cc23)c1 | 0 | - | - | - | - | 0[12.7 µM]
CCN(CC)C(=O)Cn1cc(C(=O)C(=O)N2CCN(c3ccc(OC)cc3)CC2)c2ccccc21 | 0 | 0 | 0 | 0 | 0 | 50µM
FC(F)(F)c1ccc(/C=N/n2c(C3CCCCC3)n[nH]c2=S)cc1 | 0 | 0 | 0 | - | ? | 50µM
Cc1cccc(C)c1NC(=O)C1(C)CSCC(=O)N1Cc1cccs1 (configuration not stated) | - | - | 0 | 0 | - | -
CC(C)(C)OC(=O)N1CCC(c2c(C(=O)NCCN3CCOCC3)cnn2-c2cccc(F)c2)CC1 | 0 | 0 | - | - | 0 | 0
NS(=O)(=O)c1ccc(CCNc2nc(CN3CCOCC3)nc3sc4c(c23)CCC4)cc1 | 0 | 0 | 0 | 0 | 0 | 13µM
COc1ccc2cc(C#N)c(SCC(=O)OCc3ccccc3)nc2c1 | - | 0 | - | - | 0 | -
O=C(Nc1nccs1)c1ccc(CSc2nnnn2-c2ccccc2)cc1 | 0 | 0 | -68.3 | -78.9 | 0 | 0[12.7 µM]
c1ccc(Cc2nnc3sc(-c4ccco4)nn23)cc1 | ? | ? | 0 | 0 | ? | 35µM
Cc1ccc2c(c1)c1c3n2CCN=C3CCC1 | - | 0 | 0 | 0 | 0 | 18µM
Cc1ccc(C)c(NC(=O)C(Sc2nnc(-c3cccs3)o2)c2ccccc2)c1 (configuration not stated) | 0 | ? | 0 | 0 | 0 | 79µM
Cc1cc(C=O)c(C)n1-c1cccc(C(=O)O)c1 | 79µM | 0 | 0 | 0 | 0 | 40µM
COc1cc(/C=C(\C#N)C(=O)Nc2ccc(C)cc2)ccc1OCc1cc(=O)n2nc(C)sc2n1 | 0 | 0 | - | - | 0 | 0
COc1ccccc1-c1nnc(C2CCN(S(=O)(=O)c3ccc([N+](=O)[O-])cc3)CC2)o1 | ? | 0 | 0 | 0 | 0 | -
CNC[C@@H]1Oc2cc(Br)ccc2S(=O)(=O)N([C@@H](C)CO)C[C@H]1C | - | - | 0 | 0 | - | -
CCc1ccc(NC(=O)CC2C(=O)N(c3ccc(Cl)cc3)C(=O)N2Cc2cccs2)cc1 (configuration not stated) | 0 | 0 | - | - | 0 | ?
O=C(Cn1c(=O)nc(-c2ccccc2)c2cc(Cl)ccc21)NCc1ccccc1 | 0 | 0 | - | - | 0 | 0
Cc1ccc(Nc2nc(C(=O)N3CCC(C(=O)NC(C)C)CC3)cs2)cc1 | 0 | 0 | 0 | - | 0 | ?
COc1ccc(/C=N/Nc2nc3ccccc3o2)cc1O | 0 | 0 | 0 | 0 | 0 | 40µM
O=c1c2ccccc2sc2ccccc12 | - | 0 | 0 | ? | 0 | -
CCCc1cc(=O)n2nc(N3CCC(C(=O)N4CCN(c5cccc(OC)c5)CC4)CC3)sc2n1 | 0 | 0 | 0 | 0 | 0 | 0
COc1cc(C(=O)N2CCNCC2)cc(OC)c1OC | 0 | 0 | 0 | 0 | 0 | -
O=C(/C(C=Nc1ccc(F)cc1)=C(/O)c1ccco1)C(F)(F)F | ? | 0 | 0 | 0 | ? | 39.8µM
O=C(CSc1ccc(-c2ccco2)nn1)c1cccc([N+](=O)[O-])c1 | 0 | 0 | 0 | 0 | ? | 10µM
C/C(=C\C(=O)c1ccncc1)Nc1ccccc1O | 0 | 0 | 0 | 0 | 0 | 0
SMILES | BAZ2B block | HP1b chromo inh | Six1-Eya2 inh | CtBP-E1A inh | JMJD2A Tudor inh | G9a inh
Fc1ccc(NC(=S)Nc2cccc3cnccc23)cc1 | 0 | 0 | 0 | 0 | 0 | 35µM
CCOC(=O)CSc1ccc(C(=O)N2CCN(C)CC2)cc1[N+](=O)[O-] | 0 | 0 | 0 | 0 | 0 | 44.7µM
COc1ccc(-n2c(/C=C/c3ccccc3F)nc3cc(OC)c(OC)cc3c2=O)cc1Cl | 0 | 0 | - | - | 0 | 0
CS(=O)(=O)N1CCN(C(=O)Cc2ccccc2Cl)CC1 | 0 | 0 | 0 | 0 | 0 | 0
Nc1oc2ccccc2c1C(=O)Cc1ccccc1O[C@@H]1O[C@H](CO)[C@@H](O)[C@H](O)[C@H]1O | 0 | 0 | 0 | 0 | 0 | 0[12.7 µM]
COc1ccc(CC(=O)NNC(=O)c2cnccn2)cc1 | 0 | 0 | 0 | - | 0 | 7.9µM
Cc1ccc(C(=O)OCC(=O)NCc2cccs2)s1 | 0 | 0 | 0 | 0 | 0 | 0
CCOC(=O)c1ccc(CC(=O)c2ccc(O)cc2O)o1 | 0 | 0 | 0 | 0 | 0 | 22µM
COC(=O)CSC1=C(C#N)C(c2ccc(Cl)cc2)C(C(=O)OC)C(=O)N1 (configuration not stated) | 0 | 0 | 0 | 0 | 0 | 45µM
CC(C)(CN1CCc2ccccc2C1)NS(=O)(=O)c1ccccc1 | 0 | ? | 0 | 0 | 3.2µM | 10µM
CCOC(=O)C1(CC)NC(c2ccc(OC)cc2OC)C2C(=O)N(C)C(=O)C21 (configuration not stated) | 0 | 0 | 0 | 0 | 0 | 0
S=c1[nH]nc(CN2CCCCC2)n1-c1ccc(Cl)cc1 | 0 | 0 | 0 | 0 | 0 | 17.8µM
COC(=O)C1=C(C)N(c2ccccc2)C(=S)NC1c1ccccc1C(F)(F)F (configuration not stated) | ? | 0 | 0 | - | ? | 50µM
Cc1ccc(NS(=O)(=O)c2ccc3c(c2)CCCC(=O)N3)cc1C | - | - | - | - | 0 | -
COC(=O)c1ccc(N(CC(=O)NC2CCCCC2)C(=O)CNC(=O)c2ccco2)cc1 | 0 | 0 | 0 | 0 | 0 | 0
Cn1nc([N+](=O)[O-])c(C(C#N)c2ccccn2)c(Cl)c1=O (configuration not stated) | 0 | 0 | 0 | - | 0 | 11.2µM
Cc1ccc(-n2cc(CNCCc3ncc(C)[nH]3)c(-c3ccc(F)cc3)n2)cc1 | ? | 0 | 0 | 0 | 56µM | 0
CC1CCN(S(=O)(=O)c2ccc(S(=O)(=O)N3CCC4(CC3)OCCO4)cc2)CC1 | 0 | 0 | 0 | 0 | 0 | 11µM
CCN(CC)c1nc2ccccc2[nH]c1=O | 0 | 0 | 0 | 0 | 0 | 32µM
CCOc1ccc(CC(=O)N/N=C/c2cccnc2)cc1OCC | 0 | 0 | 0 | 0 | 0 | ?
COc1cccc(NC(=O)CSc2ccc3nnc(-c4cccnc4)n3n2)c1 | 0 | 0 | 0 | ? | 0 | 0
O=C(COc1cccc2ccccc12)NNC(=O)c1cnccn1 | 0 | 0 | 0 | 0 | 0 | 0
O=C(CNCC1CCCCC1)Nc1ccc(N2CCCCC2)cc1 | 28µM | - | - | - | - | 22µM
COc1ccc(/C=N/NC(=O)C2C(=O)NCC2c2ccccc2)c(OC)c1 (configuration not stated) | 0 | 0 | 0 | 0 | 0 | 0
Cc1cccc(C)c1NC(=O)C(c1ccccc1)N1CCC1=O (configuration not stated) | 0 | 0 | 0 | 0 | 40µM | 0[12.7 µM]
N#Cc1c(-c2ccccc2)cc(-c2ccccc2)[nH]c1=O | 0 | 0 | 0 | - | 0 | 0
CCOC(=O)c1cc2c(=O)n3ccccc3nc2n(Cc2ccco2)c1=NC(=O)c1cccc(Br)c1 | 50.1µM | 0 | - | - | 0 | ?

Screening results (PubChem)
